High-throughput results from PubChem.
Mtb FBA inh: Mtb fructose-bisphosphate aldolase inhibition; purified M. tuberculosis FBA, fluorescence read-out; P9WQA3; AID 588726; inhibition, % at 1 µM; 360,000 compounds, 2.3% hits;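 further: 0% = vehicle and 100% = reference inhibitor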
Target sequence (P9WQA3 whole entry, looked up): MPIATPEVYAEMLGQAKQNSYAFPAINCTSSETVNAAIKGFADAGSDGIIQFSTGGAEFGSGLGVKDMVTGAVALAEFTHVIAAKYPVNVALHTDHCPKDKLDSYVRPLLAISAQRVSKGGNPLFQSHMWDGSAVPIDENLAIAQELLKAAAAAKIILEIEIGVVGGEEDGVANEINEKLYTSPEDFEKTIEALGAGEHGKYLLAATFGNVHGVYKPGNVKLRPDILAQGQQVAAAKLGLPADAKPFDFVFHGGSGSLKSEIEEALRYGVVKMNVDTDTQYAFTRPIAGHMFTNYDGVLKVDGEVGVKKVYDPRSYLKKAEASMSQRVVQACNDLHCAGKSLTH
GDH-TPI counter-1: inhibits GDH-TPI coupling enzymes, artifact for Mtb FBA screen | GDH-TPI coupled enzyme counterscreen, NADH absorbance | inhibition, % at 4.8 µM | 360,000 compounds, 1.2% hits; in the data active means inhibition above about 30%;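 further: 0% = DMSO wells and 100% = wells lacking the enzyme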
Rv3671c protease: inhibits the M. tuberculosis serine protease Rv3671c | P9WHR9 | 320,000 compounds, 0.048% hits | AID 2606 | inhibition, % at 5.96 µM; in the data active means inhibition above about 38%;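 further: extracellular domain of Rv3671c used as enzyme; 0% = enzyme with DMSO and 100% = no enzyme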
Mtb UGM inh: inhibitors of M. tuberculosis UDP-galactopyranose mutase | AID 504406 | 320,000 compounds, 0.06% hits | inhibition, % at 10 µM | P9WIQ1 | purified UGM, fluorescence polarization probe displacement; in the data active means inhibition above about 10%, passing the limit was not always enough
Mtb FBA inh conf: Mtb FBA inhibition, confirmed; shares compounds with Mtb FBA inh; purified M. tuberculosis FBA, fluorescence read-out; inhibition, % at 1 µM; 5,600 compounds, 78% hits; AID 651616;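 further: 0% = vehicle wells and 100% = reference inhibitor wells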
GDH-TPI counter-2: GDH-TPI inhibition counter-screen for FBA inhibitors. shares compounds with Mtb FBA inh. inhibition, % at 1 µM. AID 652141. 5,600 compounds, 81% hits. GDH-TPI coupled enzyme counterscreen, fluorescence; in the data active means inhibition above about 10%
The depositor's hits bear a star; · = no result shown; + = active, no number. Most compounds without a hit are left out; they make up all but 3.5% or so of the library. Unless noted, no stated cut-off is given here; in the data, active means inhibition above about 27%; inactive means the rest.

SMILES | Mtb FBA inh | GDH-TPI counter-1 | Rv3671c protease | Mtb UGM inh | Mtb FBA inh conf | GDH-TPI counter-2
O=C(NCCc1ccc(O)c(O)c1)C1COc2ccccc2O1 (configuration not stated) | 0 | -8 | 2 | 1 | · | ·
COC(=O)c1ccc(C(=O)Nc2ccc3nc(-c4ccncc4)[nH]c3c2)cc1 | -1 | 22 | -17 | 0 | · | ·
COc1ccc(N2C(=O)c3ccccc3NC2c2ccc(OC)c(CSc3ccccn3)c2)cc1 (configuration not stated) | 22 | 11 | 2 | 0 | · | ·
Cc1ccc2c(c1)sc1nncn12 | -1 | -1 | · | · | · | ·
CCCc1nc(N2CCOCC2)c(C#N)c2c1CCCC2 | 30* | 17 | 0 | 0 | 168* | 141*
CCc1nc2ccc(C(=O)N3CCN(C(=O)c4ccco4)CC3)cn2c1N(C)Cc1nccn1C | -5 | -4 | · | · | · | ·
O=S1(=O)C[C@H](N2CCN(CC3CC3)CC2)[C@@H](COCc2ccccc2)N1 | 4 | · | · | · | · | ·
CCCOc1ccc(-c2nc(C#N)c(N3CCN(CC)CC3)o2)cc1 | 44* | 4 | 2 | 4 | + | +
CCOC(=O)C1=C(C)N(C)C(=S)NC1c1cc(OC)ccc1OC (configuration not stated) | 5 | 13 | 3 | 0 | · | ·
COc1ccc2oc(C(=O)OCC(=O)NC(=O)NC(C)C)c(C)c2c1 | 35* | 11 | -7 | 1 | 45* | 35*
Nc1ccc(-c2nc3cc(N)ccc3o2)cc1 | 37* | 34* | -11 | 1 | 81* | 51*
O=S(=O)(Nc1nc2ccccc2nc1Nc1ccc2c(c1)OCO2)c1ccc(F)cc1 | 5 | -8 | 6 | · | · | ·
O=C(CCCCCN1C(=O)[C@@H]2Cc3ccccc3CN2C1=O)NCCc1ccccc1 | -1 | 0 | 8 | -2 | · | ·
COc1ccc(CNC(=O)c2cc3ccccc3oc2=O)cc1 | 3 | 15 | -12 | 3 | · | ·
CN(CC(=O)Nc1ccc(Cl)c(C(F)(F)F)c1)C(=O)c1ccccc1SCC(=O)N1CCCC1 | 3 | -5 | · | · | · | ·
Cc1oc2c(c(C)cc3oc(=O)c(CC(=O)N[C@@H](CC(C)C)C(=O)O)c(C)c32)c1C | 31* | 11 | · | -3 | 85* | 64*
Fc1ccccc1-c1nc2nc3ccccc3nc2n1CC1CCCO1 (configuration not stated) | 60* | 59* | 3 | 0 | -2 | -3
CCOC(=O)C1CCN(C2CCN(C(=O)c3oc4c(C)c(C)ccc4c3C)CC2)CC1 | -1 | 1 | -9 | -1 | · | ·
CC1CCCN(Cc2c(O)ccc3c(=O)c(-c4ccc(Cl)cc4)coc23)C1 (configuration not stated) | 14 | 4 | · | · | · | ·
Cc1ccc2c(CSc3nncn3C)cc(=O)oc2c1C | 2 | 0 | -5 | 0 | · | ·
O=C(NCc1ccccc1Cl)c1ccc2c(c1)OCO2 | 0 | 8 | -5 | 1 | · | ·
Nc1nc2nc(-c3ccc(OCc4ccccc4)cc3)cc(C(F)(F)F)n2n1 | 36* | 13 | 1 | -4 | + | +
CC(C)NC(=O)C(c1ccc(F)cc1)N(Cc1ccco1)C(=O)CCC(=O)Nc1ccccn1 (configuration not stated) | 1 | 4 | -3 | 1 | · | ·
CCCCn1nc2cc(C(=O)N[C@H](C)C3CCCCC3)ccc2c1OCC | 53* | -4 | -7 | 1 | 45* | 39*
CN(c1ccccc1)S(=O)(=O)c1ccc(C(=O)N2CCN(c3ccccc3)CC2)cc1 | -2 | -3 | · | · | · | ·
SMILES | Mtb FBA inh | GDH-TPI counter-1 | Rv3671c protease | Mtb UGM inh | Mtb FBA inh conf | GDH-TPI counter-2
COCCn1nc2cc(C(=O)NCc3cc(C(F)(F)F)cc(C(F)(F)F)c3)ccc2c1OC | 47* | 6 | -4 | -2 | 57* | 42*
CC(C)(C)C(=O)Nc1sc2c(c1-c1nc3ccccc3[nH]1)CCCC2 | 83* | 19 | 5 | -3 | 83* | 61*
COc1ccccc1CCn1cnc2c3cc(C)ccc3n(C)c2c1=O | 46* | -7 | -7 | -1 | + | +
CC(=O)c1ccc(S(=O)(=O)N2CCN(c3nn(C)c(=O)n(C)c3=O)CC2)cc1 | -1 | -1 | · | · | · | ·
Nc1ncnc2nc(-c3ccccc3)[nH]c12 | 69* | 3 | · | · | 4 | -2
O=S(=O)(Nc1ccc(C(O)(C(F)(F)F)C(F)(F)F)cc1)c1cccc2ccccc12 | -5 | -2 | · | · | · | ·
CC(OC(=O)c1ccc(F)c(S(=O)(=O)N2CCOCC2)c1)C(=O)NC1CCCC1 (configuration not stated) | 4 | 3 | · | · | · | ·
O=C(CN1CCN(S(=O)(=O)c2ccccc2)CC1)Nc1ccc(Cl)c([N+](=O)[O-])c1 | -1 | 6 | -1 | 3 | · | ·
N=c1c(S(=O)(=O)c2ccccc2)cc2c(=O)n3ccccc3nc2n1CC1CCCO1 (configuration not stated) | 69* | 16 | 8 | -3 | + | +
Cc1cc(/C=N/NC(=O)Cn2c3ccccc3c(=O)c3ccccc32)c(C)n1-c1ccc(Cl)cc1 | 83* | 8 | · | · | 144* | 119*
O=C(COc1ccccc1)Nc1cccc(-c2nc3cc4ccccc4cc3[nH]2)c1 | 72* | 29 | -187 | 0 | 101* | 79*
CCC(Oc1ccccc1)C(=O)Nc1ccc(-c2nnc(-c3ccco3)o2)cc1 (configuration not stated) | 43* | 15 | -24 | 3 | -3 | -4
COc1cccc(NC(=O)Cc2nnc(SCC(=O)c3ccccc3)n2C)c1 | 83* | 5 | · | · | 161* | 122*
O=C(CN(Cc1ccc(Br)cc1)S(=O)(=O)c1ccccc1)NCc1cccnc1 | 1 | -5 | 5 | 0 | · | ·
CC[C@@H](C)[C@H](NC(=O)Cc1c(C)c2cc3c(C)c(C)oc3c(C)c2oc1=O)C(=O)O | 1 | 6 | -11 | -2 | · | ·
Cc1nn(Cc2ccccc2)c(C)c1CNC(=O)[C@H](C)N=C1NS(=O)(=O)c2ccccc21 | 3 | 13 | -3 | 0 | · | ·
O=C(N/N=C/c1ccncc1)c1cc2ccccc2cc1O | -1 | 18 | · | -3 | · | ·
Clc1cccc(-c2ccc(-c3nc4ccccn4c3NCc3ccccc3)cc2)c1 | 40* | 15 | 7 | · | 152* | 117*
COCCNC(=O)CSc1nc(-c2ccccc2)c(-c2ccccc2)o1 | -4 | -7 | 3 | 1 | · | ·
O=C(CCc1c[nH]c2ccccc12)N1CCN(S(=O)(=O)c2ccc(F)cc2)CC1 | 0 | 4 | · | · | · | ·
CCc1ccc(Nc2ncc3c(n2)CC(C)(C)CC3=O)cc1 | 35* | 17 | -12 | -1 | + | 172*
CN(C)CC1CCCCC1OC(=O)c1ccc(S(=O)(=O)N(C)c2ccccc2)cc1 (configuration not stated) | 2 | -2 | -1 | 1 | · | ·
c1ccc(-n2cc(CN3CCC(N4CCOCC4)CC3)c(-c3ccc4c(c3)OCO4)n2)cc1 | 36* | 11 | 1 | -1 | 55* | 66*
Cc1ccc(-n2nc3ccc(N)cc3n2)c(C)c1 | 100* | 20 | -8 | 0 | + | +
CCc1c(C)c2ccc(OC(C)C(=O)NC(Cc3c[nH]c4ccc(O)cc34)C(=O)O)c(C)c2oc1=O (configuration not stated) | 43* | 27 | 3 | 1 | · | +
